Data reported in PubChem BioAssay (EPA / NIEHS).
Records with an inconclusive call do not appear. Activity calls are given as the source filed them. How the source made its calls: active means hit-call score of the fitted dose curve at least 0.9, where 1 is the maximum; inconclusive means response in the unintended direction; inactive means score below 0.9.

target: human Phosphoinositide 3-kinase alpha (PI3Ka), PIK3CA (gene 5290) (UniProt P42336); assay: NVS_ENZ_hPI3Ka: NovaScreen (NVS) Enzymatic Assay for human Phosphoinositide 3-kinase alpha (PI3Ka) (AID 2283196)
In short: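 Enzyme activity as fluorescence after mobility-shift separation of substrate and product, 1 h reaction, recombinant human PI3Kα; concentration-response to 50 uM max for chemicals passing a 25 uM duplicate screen.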

Chain of human Phosphoinositide 3-kinase alpha (PI3Ka), PIK3CA (gene 5290) (P42336 whole entry, looked up): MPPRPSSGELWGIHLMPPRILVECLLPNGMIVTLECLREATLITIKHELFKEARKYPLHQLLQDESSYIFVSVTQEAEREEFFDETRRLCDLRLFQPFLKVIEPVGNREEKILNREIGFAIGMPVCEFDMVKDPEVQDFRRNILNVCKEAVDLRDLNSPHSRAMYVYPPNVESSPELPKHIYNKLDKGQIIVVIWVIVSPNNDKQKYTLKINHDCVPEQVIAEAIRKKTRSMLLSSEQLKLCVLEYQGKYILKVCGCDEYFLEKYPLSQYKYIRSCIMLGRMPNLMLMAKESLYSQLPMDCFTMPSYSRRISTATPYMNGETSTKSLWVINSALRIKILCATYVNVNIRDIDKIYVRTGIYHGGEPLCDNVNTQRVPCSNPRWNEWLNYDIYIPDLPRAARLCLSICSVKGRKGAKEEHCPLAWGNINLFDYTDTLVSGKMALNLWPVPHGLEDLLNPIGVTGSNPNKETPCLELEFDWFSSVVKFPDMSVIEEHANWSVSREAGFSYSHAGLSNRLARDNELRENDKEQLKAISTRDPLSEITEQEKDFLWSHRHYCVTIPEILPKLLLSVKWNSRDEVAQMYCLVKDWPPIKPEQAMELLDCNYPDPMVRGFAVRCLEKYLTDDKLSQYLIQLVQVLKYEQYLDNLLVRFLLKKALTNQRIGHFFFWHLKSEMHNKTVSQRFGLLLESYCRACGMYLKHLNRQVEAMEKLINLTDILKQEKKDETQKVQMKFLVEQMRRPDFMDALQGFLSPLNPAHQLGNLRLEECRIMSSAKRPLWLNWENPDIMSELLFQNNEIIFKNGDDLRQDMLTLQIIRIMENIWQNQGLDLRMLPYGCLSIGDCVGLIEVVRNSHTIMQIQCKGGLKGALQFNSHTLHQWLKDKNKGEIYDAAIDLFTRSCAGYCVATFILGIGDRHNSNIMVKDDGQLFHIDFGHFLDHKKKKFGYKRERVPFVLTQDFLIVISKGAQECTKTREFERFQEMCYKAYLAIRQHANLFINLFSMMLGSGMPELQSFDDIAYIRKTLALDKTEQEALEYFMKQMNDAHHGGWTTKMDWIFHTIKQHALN

Row | Compound | AC50 | outcome
1 | CC(C)(N=C=O)c1cccc(C(C)(C)N=C=O)c1 | 9.87 µM (active) | –
2 | CC(=O)CC(=O)Nc1ccccc1 | – | inactive
3 | COc1cc(Cl)c(OC)cc1N | – | inactive
4 | CC(=O)c1c(C)c([N+](=O)[O-])c(C(C)(C)C)c([N+](=O)[O-])c1C | – | inactive
5 | COC(C)(C)CC(C)=O | – | inactive
6 | COCCOC(=O)c1ccccc1C(=O)OCCOC | – | inactive
7 | CCOc1ccc(NC(=O)CC(C)=O)cc1 | – | inactive

target: human Vascular Endothelial Growth Factor Receptor 1 (VEGFR1), FLT1 (gene 2321) (UniProt P17948); assay: NVS_ENZ_hVEGFR1: NovaScreen (NVS) Enzymatic Assay for human Vascular Endothelial Growth Factor Receptor 1 (VEGFR1) (AID 2283226)
In short: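 Kinase activity of recombinant human VEGFR1 was read by fluorescence after electrophoretic separation of product from substrate, 1 h post-dosing; initial duplicate single-point testing at 25 uM, followed by concentration-series follow-up, with DMSO as baseline.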

Chain of human Vascular Endothelial Growth Factor Receptor 1 (VEGFR1), FLT1 (gene 2321) (P17948 whole entry, looked up): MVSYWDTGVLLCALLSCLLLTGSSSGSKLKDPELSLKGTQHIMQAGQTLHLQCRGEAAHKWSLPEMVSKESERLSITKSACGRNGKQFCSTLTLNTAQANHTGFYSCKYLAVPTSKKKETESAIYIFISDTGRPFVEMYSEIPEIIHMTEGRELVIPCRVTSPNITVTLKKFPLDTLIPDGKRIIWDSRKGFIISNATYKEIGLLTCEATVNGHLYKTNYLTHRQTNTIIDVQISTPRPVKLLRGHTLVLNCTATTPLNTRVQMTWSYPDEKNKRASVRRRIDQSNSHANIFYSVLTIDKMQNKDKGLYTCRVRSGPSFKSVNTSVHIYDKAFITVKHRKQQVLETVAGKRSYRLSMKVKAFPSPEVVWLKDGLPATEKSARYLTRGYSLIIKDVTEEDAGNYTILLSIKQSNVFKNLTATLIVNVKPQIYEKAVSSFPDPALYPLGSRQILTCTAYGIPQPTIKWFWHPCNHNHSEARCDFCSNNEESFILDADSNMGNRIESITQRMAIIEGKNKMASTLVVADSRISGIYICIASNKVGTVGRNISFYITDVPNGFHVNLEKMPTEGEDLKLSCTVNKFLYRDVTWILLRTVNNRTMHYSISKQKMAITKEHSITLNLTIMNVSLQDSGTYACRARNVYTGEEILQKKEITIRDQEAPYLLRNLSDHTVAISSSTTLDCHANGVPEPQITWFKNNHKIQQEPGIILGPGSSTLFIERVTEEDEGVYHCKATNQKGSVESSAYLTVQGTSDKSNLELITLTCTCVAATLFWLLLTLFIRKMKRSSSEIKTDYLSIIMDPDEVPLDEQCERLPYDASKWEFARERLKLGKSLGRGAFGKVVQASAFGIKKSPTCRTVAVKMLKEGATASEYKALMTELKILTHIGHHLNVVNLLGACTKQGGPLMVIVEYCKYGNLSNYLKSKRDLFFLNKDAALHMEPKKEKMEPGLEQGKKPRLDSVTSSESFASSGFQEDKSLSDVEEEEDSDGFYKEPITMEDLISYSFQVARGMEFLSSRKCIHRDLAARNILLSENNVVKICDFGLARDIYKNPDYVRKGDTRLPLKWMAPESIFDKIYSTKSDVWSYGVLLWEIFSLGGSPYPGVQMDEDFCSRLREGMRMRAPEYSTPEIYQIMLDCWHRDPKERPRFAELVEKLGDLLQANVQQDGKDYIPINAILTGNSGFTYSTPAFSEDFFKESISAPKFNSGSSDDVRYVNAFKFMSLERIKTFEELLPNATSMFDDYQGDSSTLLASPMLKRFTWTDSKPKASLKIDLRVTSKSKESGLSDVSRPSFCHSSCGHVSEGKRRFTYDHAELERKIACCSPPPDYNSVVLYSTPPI

Row | Compound | outcome | AC50
8 | COCCOC(=O)c1ccccc1C(=O)OCCOC | inactive | –
9 | CN(C)C(=S)SC(=S)N(C)C | inactive | –
10 | CC(=O)Nc1ccc(C(=O)CCl)cc1 | – | 40.1 µM (active)
11 | [O-]n1ccccc1=S.[O-]n1ccccc1=S.[Zn+2] | inactive | –

target: sheep Cyclooxygenase-1 (Cox1), PTGS1 (gene 443551) (UniProt P05979); assay: NVS_ENZ_oCOX1: NovaScreen (NVS) Enzymatic Assay for sheep Cyclooxygenase-1 (Cox1) (AID 2283239);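 further: actives reduce cyclooxygenase activity so potencies are for inhibitors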
In short: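 Absorbance read-out of cyclooxygenase activity in a cell-free preparation from sheep seminal vesicles, taken 0.66 hour after dosing. Initial testing was in duplicate at 25 uM, and confirmatory testing was run in concentration series.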

Chain of sheep Cyclooxygenase-1 (Cox1), PTGS1 (gene 443551) (P05979 whole entry, looked up): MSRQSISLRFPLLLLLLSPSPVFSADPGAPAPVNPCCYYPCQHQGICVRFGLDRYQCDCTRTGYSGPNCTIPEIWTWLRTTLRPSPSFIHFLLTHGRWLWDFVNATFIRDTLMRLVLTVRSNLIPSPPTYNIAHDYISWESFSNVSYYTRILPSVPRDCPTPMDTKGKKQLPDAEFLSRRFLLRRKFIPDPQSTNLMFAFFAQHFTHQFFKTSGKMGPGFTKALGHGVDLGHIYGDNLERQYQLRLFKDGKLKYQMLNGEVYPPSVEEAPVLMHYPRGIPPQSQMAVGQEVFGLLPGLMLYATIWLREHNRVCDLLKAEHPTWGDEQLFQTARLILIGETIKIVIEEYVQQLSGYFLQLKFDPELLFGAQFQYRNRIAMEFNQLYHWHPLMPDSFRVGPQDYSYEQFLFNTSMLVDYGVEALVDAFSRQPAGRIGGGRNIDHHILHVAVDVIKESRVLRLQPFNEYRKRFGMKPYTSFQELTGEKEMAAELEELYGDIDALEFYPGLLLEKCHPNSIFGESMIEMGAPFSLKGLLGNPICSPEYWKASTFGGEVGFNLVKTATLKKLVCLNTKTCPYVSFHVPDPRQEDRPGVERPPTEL

Row | Compound | AC50 | outcome
12 | CCCCCCCCCCCCCCCC(=O)OC/C=C(C)/C=C/C=C(C)/C=C/C1=C(C)CCCC1(C)C | 42.8 µM (active) | –
13 | CC(=O)C1(C)CC2=C(CCCC2(C)C)CC1C (configuration not stated) | – | inactive
14 | COc1cc(Cl)c(OC)cc1N | 25 µM (active) | –
15 | CN(C)C(=O)Nc1ccc(Oc2ccc(Cl)cc2)cc1 | 25 µM (active) | –
16 | c1ccc2[nH]cnc2c1 | – | inactive
17 | CS(=O)(=O)OCCCCOS(C)(=O)=O | – | inactive
18 | c1ccc(CCc2ccccc2)cc1 | – | inactive
19 | CC1(C)C2=CCCC(C)(C)[C@]23CC[C@H]1C3 | 16.4 µM (active) | –
20 | CCOC(=O)[C@@H](C)Oc1ccc(Oc2nc3ccc(Cl)cc3o2)cc1 | – | inactive
21 | CC(=O)Nc1ccc(C(=O)CCl)cc1 | – | inactive
22 | [O-]n1ccccc1=S.[O-]n1ccccc1=S.[Zn+2] | 5.57 µM (active) | –

target: guinea pig Opioid, Kappa 1 Receptor (OpiateK), OPRK1 (gene 100135587) (UniProt P41144); assay: NVS_GPCR_gOpiateK: NovaScreen (NVS) G Protein-Coupled Receptor Assay for guinea pig Opioid, Kappa 1 Receptor (OpiateK) (AID 2283252);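 further: radioligand displacement from kappa opioid receptor in guinea pig cerebellar membranes; active means reduced radioligand binding relative to DMSO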
In short: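 Cell-free tissue prep: guinea pig cerebellar membranes, radioligand displacement, 2 h incubation. Readout: filtration plus scintillation counting. Primary single-point 25 uM duplicate; actives retested in concentration series; DMSO negative control.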

Chain of guinea pig Opioid, Kappa 1 Receptor (OpiateK), OPRK1 (gene 100135587) (P41144 whole entry, looked up): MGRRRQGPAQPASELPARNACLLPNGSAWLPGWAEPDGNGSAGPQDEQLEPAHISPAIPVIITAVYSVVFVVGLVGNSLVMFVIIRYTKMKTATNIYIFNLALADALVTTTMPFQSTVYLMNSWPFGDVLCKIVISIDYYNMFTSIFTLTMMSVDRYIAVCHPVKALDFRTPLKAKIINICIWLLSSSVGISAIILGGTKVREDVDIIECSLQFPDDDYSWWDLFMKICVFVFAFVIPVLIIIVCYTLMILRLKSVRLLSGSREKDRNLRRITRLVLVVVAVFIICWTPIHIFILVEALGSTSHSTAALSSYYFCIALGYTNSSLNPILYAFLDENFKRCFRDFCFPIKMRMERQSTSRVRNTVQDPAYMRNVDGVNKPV

Row | Compound | AC50 | outcome
23 | CC(C)(N=C=O)c1cccc(C(C)(C)N=C=O)c1 | 36.7 µM (active) | –
24 | COc1ccc(CCN2CCC(Nc3nc4ccccc4n3Cc3ccc(F)cc3)CC2)cc1 | – | inactive
25 | O=C1OC[C@H](Cc2cccc(O)c2)[C@H]1Cc1cccc(O)c1 | 5.5 µM (active) | –
26 | CN(C)C(=S)SC(=S)N(C)C | 30.8 µM (active) | –
27 | CN(c1nccc(=O)[nH]1)C1CCN(c2nc3ccccc3n2Cc2ccc(F)cc2)CC1 | – | inactive
